The values that follow come from PubChem BioAssay (NCI).

Several values for one entry are separate records, joined by “and”; a condition that tells them apart may be missing. Equal entries are not always repeated. This is part of a sample that, as a whole, favours compounds with a hit. Of some 83,000 tested, about 20% had one in any assay.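 Interpretation: 100, growth as untreated; towards 0, rising growth inhibition; 0, no net growth; 0 to -100, cell death. Compounds scoring below 10 were considered active.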 Values without a mark were called inactive. Activity calls are given as the source filed them.

Assay in all cases: NCI-60 one-dose screen, 48 h (100 = growth as untreated, 0 = no growth, -100 = all killed)
Common to all, as to conditions: 10 µM unless noted

Assay [1] relates to HCT-15 colon.
Assay [2] concerns HT29 colon.
Assay [3] concerns SNB-75 CNS.
Assay [4] concerns SNB-19 CNS.
The subject of assay [5] is U251 CNS.
Assay [6] relates to PC-3 prostate.
Assay [7] concerns SK-MEL-5 melanoma.
Assay [8] has as its system UACC-62 melanoma.
The subject of assay [9] is LOX IMVI melanoma.
For assay [10], the system named is SK-MEL-28 melanoma.
The subject of assay [11] is SN12C renal.
The subject of assay [12] is UO-31 renal.
Assay [13] relates to TK-10 renal.
Assay [14] has as its system ACHN renal.
Assay [15] deals with CAKI-1 renal.
Assay [16] has as its system A498 renal.
The test system of assay [17] is CCRF-CEM leukemia.
Assay [18] concerns MOLT-4 leukemia.
The test system of assay [19] is SK-MEL-2 melanoma.
For assay [20], the system named is EKVX NSCLC.

`O=Nc1ccc(NO)c2ccccc12`: the growth is 99.5% and 95.7% in assay [1]; 106% and 35.3% in assay [2]; 95.8% and 90.8% in assay [3]; 118% and 99% in [4]; 101% and 79% in assay [5]; 81.9% and 36.4% in [6]. Also, the growth in [7] was 94.1% and 81.3%; in assay [8] it was 95.9% and 61.9%; in assay [9] it was 102% and 17.4%; in assay [10], 113% and 94.6%; in assay [11], 103% and 60.5%; in assay [12], 88.7% and 65.3%. For the same compound, the growth in assay [13] was 132% and 125%; in assay [14], 97.6% and 79.2%; in assay [15] it was 83.8% and 80.3%; in assay [16], 74% and 102%; in [17] it was 106% and 57.6%; in [18], 108% and 74.1%.
For `COc1ccc2c(c1)CC[C@@H]1[C@@H]2CC[C@]2(C)C3C(=CCC4C(=O)N(c5ccccc5)C(=O)C43)C[C@@H]12` (stereo not given in full), the growth in assay [1] is 88.5%; in assay [2], 71.3%; in assay [3] it was 79.8%; in [4], 108%; in assay [5] it was 87.5%; in assay [7] it was 89.9%. Also, the growth in [8] was 64.5%; in assay [9], 83.6%; in [10], 105%; in assay [19], 95.7%; in [20], 93%; in assay [11] it was 108%. In addition, the growth is 74.3% in assay [12]; 105% in assay [13]; 80.8% in assay [14]; 71.7% in assay [15]; 114% in assay [16]; 66.7% in assay [17]. Also, the growth in assay [18] is 74.2%.
As to `O=C(NNc1ccccc1)C1CCCN1` (stereo not given), the growth in [1] was 40.5%; in [2], 62.3%; in [3] it was 90.7%; in assay [4] it was 94.1%; in [5], 82.3%; in assay [6], 77%. Also, the growth is 89.1% in [7]; 16.2% in assay [8]; 8.66% (active) in assay [9]; 69.2% in assay [10]; 69.4% in [20]; 85.4% in [11]. The growth was 33% in assay [12]; 84.6% in [13]; 13.5% in assay [15]; 103% in assay [16]; 46.7% in assay [17]; 44.3% in assay [18].
As for `CSc1nnc(-c2cc3c([nH]c4ccccc43)c(-c3cccc(O)c3)n2)n1-c1ccc(C)cc1`, the growth in assay [1] was 23.2%; in assay [2], 8.92% (active); in assay [3], 30.1%; in [4], 54.3%; in assay [5] it was 29.4%; in [7] it was 13.5%. The growth in assay [8] was 40.1%; in assay [9] it was 29.3%; in [10], 9.42% (active); in assay [19] it was -13.6% (active); in assay [20], 70.4%; in [11], 62.7%. In addition, the growth in [12] is 41.5%; in assay [13] it was 35.5%; in assay [14] it was 32.3%; in assay [15], 48.3%; in [17] it was 12.2%; in [18] it was 17.4%.
As to `Nc1nc(CSc2n[nH]c(N)n2)nc(Nc2ccccc2)n1`, the growth was 94.2% in assay [1]; 106% in [2]; 82.2% in assay [3]; 101% in [4]; 99.9% in assay [5]; 101% in assay [7]. The growth was 91.9% in [8]; 98.3% in assay [9]; 100% in [10]; 106% in [19]; 96.1% in assay [20]; 101% in [11]. Also, the growth in assay [12] is 87.2%; in [13], 99.1%; in [14], 98.6%; in assay [15] it was 87.6%; in [16], 89.3%; in [17] it was 45.9%. Besides, in assay [18], the growth was 107%.
For the compound `O=C1/C(=C/c2ccc(-c3ccccc3C(F)(F)F)o2)SC(=S)N1CCc1ccc(O)cc1`, the growth in assay [1] was 29.6%; in [2], 14.8%; in assay [3] it was 29.2%; in [4] it was 87.8%; in assay [5], 44.1%; in assay [7], 84.4%. For the same compound, the growth in assay [8] is 47%; in assay [9], 41.4%; in assay [10], 69.5%; in [19], 70.1%; in assay [20], 75.3%; in assay [11], 66.6%. Also, the growth in assay [12] is 40.1%; in assay [13], 83.1%; in [14], 66.3%; in [15], 33.8%; in assay [16], 79.1%; in assay [17] it was 11.9%. In addition, the growth in assay [18] was 17.5%.
As to `COc1ccc(-c2nnc3n(C)c(=O)c4ccccc4n23)cc1O`, the growth was 22.9% in assay [1]; 18.8% in [2]; 9.51% (active) in [3]; 24.3% in assay [4]; 15.1% in assay [5]; 19% in [7]. The growth in assay [8] was 14.2%; in assay [9], 39.1%; in assay [10], 50.9%; in assay [19], 30.3%; in [20] it was 97.5%; in [11], 30.3%. Moreover, the growth in [12] is 52.7%; in assay [13], 51.4%; in [14], 47.5%; in [15], 35.2%; in assay [16], 21.6%; in assay [17], 10.7%. The growth in assay [18] is 32.5%.
